Source: PubChem BioAssay (Tox21)
Inconclusive results are not listed. Calls of active or inactive are those of the source. Unless noted, calls come from the whole dose curve; as a rule, active = well fitted curve in the direction sought with a large enough effect in the repeat runs; inconclusive = weak or mixed curves; inactive = no such curve, though single readings can be large; an effect the other way counts as inactive or inconclusive.

How the values were obtained:
[1] = qHTS assay to identify small molecule antagonists of the estrogen related receptor (ERR) signaling pathway from Tox21 library - cell viability counter screen (AID 1224834); note: % is set by controls: 0 for no effect and ±100 for the full control effect; nearly all actives have a fitted effect of over 30% in size
In short: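 CellTiter-Fluor fluorescence measured; ERR cells; 17.5 h compound incubation at 37 C; 30 min reagent step.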

[2] = qHTS assay to identify small molecule antagonists of the constitutive androstane receptor (CAR) signaling pathway - cell viability counter screen (AID 1224837); note: % is set by controls: 0 for no effect and ±100 for the full control effect; nearly all actives have a fitted effect of over 45% in size
In short: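 Using CellTiter-Fluor, viability is scored in HepG2 cells stably carrying hCAR and a 2.2kb CYP2B6 reporter after 23 hr compound exposure across 15 concentrations, with CITCO present at 50 nM.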

[3] = target: Nuclear receptor subfamily 1 group I member 3 (Homo sapiens) (UniProt Q14994); test: qHTS assay to identify small molecule antagonists of the constitutive androstane receptor (CAR) signaling pathway (AID 1224838);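 note: HepG2 cells stably expressing hCAR with CYP2B6 luciferase reporter stimulated by CITCO; % is set by controls: 0 for no effect and ±100 for the full control effect; nearly all actives have a fitted effect of over 40% in size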
Nuclear receptor subfamily 1 group I member 3 (Homo sapiens), sequence (Q14994 whole entry, looked up): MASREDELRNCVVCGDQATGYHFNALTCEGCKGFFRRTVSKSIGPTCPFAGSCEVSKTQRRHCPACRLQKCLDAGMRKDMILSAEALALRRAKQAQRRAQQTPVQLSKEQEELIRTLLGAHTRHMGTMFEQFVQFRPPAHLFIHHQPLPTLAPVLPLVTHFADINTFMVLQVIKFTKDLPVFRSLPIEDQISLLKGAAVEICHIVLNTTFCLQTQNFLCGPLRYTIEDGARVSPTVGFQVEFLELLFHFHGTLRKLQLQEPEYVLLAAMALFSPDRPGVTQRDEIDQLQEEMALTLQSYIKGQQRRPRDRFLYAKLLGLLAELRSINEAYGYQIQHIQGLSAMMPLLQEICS
In short: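 Reporter luminescence was quantified after 24 h exposure of hCAR/CYP2B6-2.2kb double-stable HepG2 cells to compounds at 15 concentrations in the presence of 50 nM CITCO final.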

[4] = target: Nuclear receptor subfamily 1 group I member 3 (Homo sapiens) (UniProt Q14994); test: qHTS assay to identify small molecule agonists of the constitutive androstane receptor (CAR) signaling pathway (AID 1224839); note: nearly all actives have a fitted effect of over 15% in size; note: potency is the fitted concentration of half-maximal effect;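 for activation: HepG2 cells stably carrying human CAR and a CYP2B6 luciferase reporter; % is set by controls: 0 for no effect and ±100 for the full control effect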
In short: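 In this screen, CAR-driven CYP2B6 promoter activity is measured by luminescence in HepG2-CYP2B6-hCAR cells after 24 h with test compounds and 0.75 uM PK11195 (final concentration).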

[5] = qHTS assay to identify small molecule antagonists of the estrogen related receptor signaling pathway with the pleiotropic PPARgamma coactivator (PGC) from Tox21 10K library (AID 1224841; call rule not given here; note: % is set by controls: 0 for no effect and ±100 for the full control effect; actives are mostly falling curves and most rising ones were filed inactive; nearly all actives have a fitted effect of over 50% in size)
In short: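 Each well held 2,000 PGC/ERR cells, pre-incubated six hours (37 C, 5% CO2). Test substances in DMSO were added by pin tool and left for 18 h at 37 C before luciferase detection by One-Glo.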

[6] = qHTS assay to identify small molecule agonists of the estrogen related receptor signaling pathway with the pleiotropic PPARgamma coactivator (PGC) from Tox21 10K library (AID 1224842); note: % is set by controls: 0 for no effect and ±100 for the full control effect; nearly all actives have a fitted effect of over 15% in size
In short: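 PGC/ERR reporter cells (NTP line) were seeded 2,000 per well, rested 6 h at 37 C/5% CO2, then pin-dosed with compounds in DMSO for 18 h at 37 C; luciferase read by One-Glo luminescence after 30 min at room temperature.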

[7] = target: Thyrotropin receptor (Homo sapiens) (UniProt P16473); test: qHTS assay to identify small molecule agonists of the thyroid stimulating hormone receptor (TSHR) signaling pathway (AID 1224843; calls by dose curve; note: % is set by controls: 0 for no effect and ±100 for the full control effect; nearly all actives have a fitted effect of over 45% in size)
Thyrotropin receptor (Homo sapiens), sequence (P16473 whole entry, looked up): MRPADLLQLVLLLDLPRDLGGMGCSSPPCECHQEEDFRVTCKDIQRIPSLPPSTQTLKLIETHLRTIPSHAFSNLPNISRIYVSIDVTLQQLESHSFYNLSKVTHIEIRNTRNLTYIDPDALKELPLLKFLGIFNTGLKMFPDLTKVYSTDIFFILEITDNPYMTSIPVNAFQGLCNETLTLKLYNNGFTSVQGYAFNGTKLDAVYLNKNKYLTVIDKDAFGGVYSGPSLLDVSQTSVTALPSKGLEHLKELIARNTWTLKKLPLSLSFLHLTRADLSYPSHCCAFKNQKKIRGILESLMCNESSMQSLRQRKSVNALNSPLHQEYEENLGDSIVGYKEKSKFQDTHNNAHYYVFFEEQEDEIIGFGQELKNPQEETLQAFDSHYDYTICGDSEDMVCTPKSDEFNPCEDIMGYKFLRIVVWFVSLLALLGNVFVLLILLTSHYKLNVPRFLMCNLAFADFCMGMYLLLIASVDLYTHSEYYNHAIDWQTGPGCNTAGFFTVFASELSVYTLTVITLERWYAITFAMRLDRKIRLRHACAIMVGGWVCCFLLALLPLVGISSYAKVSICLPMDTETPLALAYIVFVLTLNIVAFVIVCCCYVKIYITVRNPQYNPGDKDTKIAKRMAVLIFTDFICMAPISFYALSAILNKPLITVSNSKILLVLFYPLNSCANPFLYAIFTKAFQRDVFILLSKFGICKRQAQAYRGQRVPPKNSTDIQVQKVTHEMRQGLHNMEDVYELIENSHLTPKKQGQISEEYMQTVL
In short: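 Cell line HEK293 with TSHR; density 800/well. Exposure 30 min RT. Readout HTRF cAMP (cAMP-d2/anti-cAMP-cryptate), 1 h RT before reading.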

[8] = qHTS assay to identify small molecule agonists of the hypoxia (HIF-1) signaling pathway - cell viability counter screen (AID 1224844; calls by dose curve; note: % is set by controls: 0 for no effect and ±100 for the full control effect; nearly all actives have a fitted effect of over 50% in size)
In short: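 Multiplexed with the HRE beta-lactamase assay, this viability read used CellTiter-Glo luminescence (30 min, RT) on HRE-bla ME-180 cells treated 17 hrs with compounds in 0.5% dialyzed FBS medium.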

[9] = qHTS assay to identify small molecule agonists of H2AX (AID 1224845; active = well fitted activation curve with a large enough effect in the signal ratio in the repeat runs, not every such curve was filed as active; the % refers to the signal ratio; note: % is set by controls: 0 for no effect and ±100 for the full control effect)
In short: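 Wild-type CHO-K1 cells plated overnight, then exposed 3 hr at 37C to compounds at 15 concentrations (0.76% DMSO). Lysed, then HTRF anti-pH2AX(S139)-cryptate/anti-H2AX-d2 detection after 24 hr at room temperature; emissions 665 and 620 nm.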

[10] = qHTS assay to identify small molecule agonists of the hypoxia (HIF-1) signaling pathway (AID 1224846; active = well fitted activation curve with a large enough effect in the signal ratio in the repeat runs, not every such curve was filed as active; the % refers to the signal ratio; note: % is set by controls: 0 for no effect and ±100 for the full control effect)
In short: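 Hypoxia-pathway activation was scored as increased beta-lactamase from an HRE-controlled reporter in ME-180 cells; plated at 2,000 cells per well with 0.5% dialyzed FBS, they were exposed 17 hrs to compounds and then given CCF4-AM.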

[11] = qHTS assay to identify small molecule antagonists of the estrogen related receptor (ERR) signaling pathway from Tox21 library (AID 1224848); note: % is set by controls: 0 for no effect and ±100 for the full control effect; nearly all actives have a fitted effect of over 50% in size
In short: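 Screening used an ERR reporter line supplied by NTP, exposed for 18 h at 37 C to library compounds delivered in DMSO. Signal was luciferase luminescence developed with ONE-Glo at room temperature for 30 min.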

[12] = qHTS assay to identify small molecule agonists of the estrogen related receptor (ERR) signaling pathway from Tox21 library (AID 1224849; calls by dose curve; note: % is set by controls: 0 for no effect and ±100 for the full control effect; nearly all actives have a fitted effect of over 15% in size); settings: ERR reporter cell line, ONE-Glo luciferase, 18 h; at 92.4 µM (top of the series) unless noted
In short: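 Six hours post-seeding at 37 C/5% CO2, ERR cells receive DMSO-solubilised compounds; after 18 h at 37 C, ONE-Glo reagent is applied and luminescence recorded.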

[13] = qHTS RealTime-Glo MT Cell Viability Assay in HepG2 cells - 24 hour (AID 1224867); note: % is set by controls: 0 for no effect and ±100 for the full control effect; nearly all actives have a fitted effect of over 50% in size
In short: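 Real-time, nonlytic viability: 600 HepG2 cells/well mixed with NanoLuc enzyme plus prosubstrate; 5 h settle, compound (DMSO) added by pintool; luminescence monitored over 40 h at 37 C.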

[14] = qHTS RealTime-Glo MT Cell Viability Assay in HEK293 cells - 32 hour (AID 1224868)
In short: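 Cells + reagent dispensed (600 cells/well, HEK293) → 5 h at 37 C/5% CO2 → 23 nL compound in DMSO pinned → 40 h at 37 C → luminescence read at 0, 8, 16, 24, 32, 40 h.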

[15] = A CellTox Green Cytotoxicity Assay to monitor cytotoxicity in HEK293 cells - 0 hour (AID 1224869)
In short: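 Seeding of HEK293 cells together with cytotoxicity dye preceded a 5 h incubation at 37 C/5% CO2. Test compounds in DMSO were then added and fluorescence monitored across 40 h.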

[16] = qHTS assay to identify small molecule agonists of the constitutive androstane receptor (CAR) signaling pathway - cell viability counter screen (AID 1224836); note: % is set by controls: 0 for no effect and ±100 for the full control effect; nearly all actives have a fitted effect of over 45% in size
In short: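 Compound titrations (15 concentrations) went onto HepG2-CYP2B6-hCAR cells 4 h after seeding, alongside PK11195 at a final 0.75 uM; a 23 h, 37 C/5% CO2 incubation preceded CellTiter-Fluor viability measurement.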

[17] = qHTS assay to identify small molecule antagonists of the estrogen related receptor signaling pathway with the pleiotropic PPARgamma coactivator (PGC) from Tox21 10K library - cell viability counter screen (AID 1224840; active = well fitted cell-killing curve with a large enough effect in the repeat runs, not every such curve was filed as active; note: % is set by controls: 0 for no effect and ±100 for the full control effect; nearly all actives have a fitted effect of over 40% in size)
In short: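 Here the PGC/ERR cells serve as a cytotoxicity control: they are exposed to compounds for 17.5 hours at 37 C, and live-cell signal is quantified using CellTiter-Fluor fluorescence.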

[18] = qHTS assay to identify small molecule agonists of H2AX - cell viability counter screen (AID 1224847; calls by dose curve; note: top concentration of the series differs between compounds; % is set by controls: 0 for no effect and ±100 for the full control effect; nearly all actives have a fitted effect of over 30% in size)
In short: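 Read-out: CellTiter-Glo luminescence, 30 min RT. Cells: wild-type CHO-K1, 1000/well, 10% FBS, plated overnight at 37C. Treatment: 15 concentrations, 3 hr, 37C, 0.76% DMSO.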

[19] = target: Luciferin 4-monooxygenase (Photinus pyralis) (UniProt P08659); test: qHTS assay to identify small molecule inhibitors of firefly luciferase (AID 1224835); note: potency is the fitted concentration of half-maximal effect; nearly all actives have a fitted effect of over 25% in size
Luciferin 4-monooxygenase (Photinus pyralis), sequence (P08659 whole entry, looked up): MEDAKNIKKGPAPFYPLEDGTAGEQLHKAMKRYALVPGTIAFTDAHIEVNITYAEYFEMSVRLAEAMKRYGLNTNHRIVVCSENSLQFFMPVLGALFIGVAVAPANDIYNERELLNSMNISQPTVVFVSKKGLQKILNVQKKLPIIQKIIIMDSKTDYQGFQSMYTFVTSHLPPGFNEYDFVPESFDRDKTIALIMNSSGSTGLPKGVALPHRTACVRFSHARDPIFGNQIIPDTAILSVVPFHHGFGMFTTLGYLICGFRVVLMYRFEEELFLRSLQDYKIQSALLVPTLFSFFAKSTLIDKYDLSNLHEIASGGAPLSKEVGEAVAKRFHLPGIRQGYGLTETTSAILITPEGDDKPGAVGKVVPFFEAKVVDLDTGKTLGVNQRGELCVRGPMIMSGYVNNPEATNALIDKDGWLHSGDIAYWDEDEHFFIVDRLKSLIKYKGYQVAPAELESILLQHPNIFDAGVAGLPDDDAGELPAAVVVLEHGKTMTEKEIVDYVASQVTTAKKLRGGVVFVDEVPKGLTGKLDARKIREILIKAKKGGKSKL
In short: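 Quantitative HTS format; KM concentrations of both substrates. Purified P. pyralis FLuc activity quantified from luminescence images.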

CC(C)c1cccc(O)c1
inactive: Potency [1] | outcome [2] | Potency [3] | Potency [4] | Potency [5] | Potency [6] | outcome [7] | Potency [8] | outcome [9] | outcome [10] | Potency [11] | activity change, positive = activation [12] 1.69% | outcome [13] | Potency [14] | Potency [15]

CC(C)c1cccc(C(C)C)c1N
inactive: Potency [1] | outcome [2] | Potency [3] | Potency [4] | Potency [5] | Potency [6] | Potency [8] | outcome [9] | outcome [10] | Potency [11] | activity change, positive = activation [12] 0.341% | outcome [13] | Potency [14] | Potency [15]

O=C1OC(=O)c2cc([N+](=O)[O-])ccc21
inactive: Potency [1] | outcome [16] | outcome [2] | outcome [17] | outcome [7] | Potency [8] | outcome [9] | outcome [10] | Potency [18] | Potency [14] | Potency [15]

CCCCCCC(CCCCCCCCCCC(=O)OCC(COC(C)=O)OC(C)=O)OC(C)=O (stereo not given)
inactive: Potency [1] | outcome [16] | outcome [2] | outcome [17] | outcome [7] | Potency [8] | outcome [9] | outcome [10] | outcome [13] | Potency [14] | Potency [15]

O=C(CCOCCOCCOCCOCCC(=O)Nc1c(I)cc(I)c(C(=O)O)c1I)Nc1c(I)cc(I)c(C(=O)O)c1I
inactive: Potency [1] | outcome [16] | outcome [2] | outcome [17] | outcome [7] | Potency [8] | outcome [9] | outcome [10] | Potency [18] | outcome [13] | Potency [15]

CC(C)CCCC(C)NCCC(C)C (stereo not given)
inactive: Potency [1] | outcome [16] | outcome [2] | Potency [5] | Potency [6] | outcome [7] | Potency [8] | outcome [9] | outcome [10] | Potency [18] | Potency [11] | activity change, positive = activation [12] 1.21% [at 42.5 µM] | Potency [14] | Potency [15]

NC(CS)C(=O)O (stereo not given)
inactive: Potency [1] | outcome [16] | outcome [2] | outcome [17] | outcome [7] | Potency [8] | outcome [9] | outcome [10] | Potency [18] | outcome [13] | Potency [14] | Potency [15]

C=CC(=O)OCCCCCC
inactive: Potency [1] | outcome [2] | outcome [17] | outcome [7] | Potency [8] | outcome [9] | outcome [10] | Potency [18] | outcome [13] | Potency [14] | Potency [15]

COc1ccc(NC(C)=O)cc1
inactive: Potency [1] | outcome [16] | outcome [2] | outcome [17] | outcome [7] | Potency [8] | outcome [10] | Potency [18] | Potency [14] | Potency [15]

CSc1ccc(C=O)cc1
inactive: Potency [1] | outcome [16] | outcome [2] | outcome [17] | outcome [7] | Potency [8] | outcome [9] | Potency [18] | Potency [14] | Potency [15]

CC/C=C\CCCCO
inactive: Potency [1] | outcome [16] | outcome [2] | outcome [17] | Potency [8] | outcome [9] | outcome [10] | Potency [18] | outcome [13] | Potency [14] | Potency [15]

CCCc1ccc(N)cc1
inactive: Potency [1] | outcome [2] | Potency [3] | Potency [4] | outcome [17] | outcome [7] | Potency [8] | outcome [10] | outcome [13] | Potency [14] | Potency [15]

CC(C)(O)C(=O)c1ccc(OCCO)cc1
inactive: Potency [1] | outcome [16] | outcome [2] | outcome [17] | outcome [9] | outcome [10] | Potency [18] | outcome [13] | Potency [14] | Potency [15]

CC(C)(C)CC(C)(C)N
inactive: Potency [1] | outcome [16] | outcome [2] | outcome [17] | outcome [7] | Potency [8] | outcome [9] | outcome [10] | Potency [18] | outcome [13] | Potency [14] | Potency [15]

Cn1ccc2cc3c(cc21)CCN3C(=O)Nc1cccnc1
inactive: viability change, negative = cytotoxic [16] -0.1% [at 19 µM] | activity change, negative = cytotoxicity [2] -15.3% [at 19 µM] | activity, negative = inhibition [3] 213% [at 19 µM] | activation [7] 14.6% [at 19 µM] | activity change, negative = cytotoxicity [8] -7.99% [at 15.8 µM] | activation [10] -0.619% [at 15.8 µM] | activity change, negative = cytotoxicity [18] 1.26% [at 31.6 µM] | activity change, negative = cytotoxicity [13] -2.41% [at 15.8 µM] | activity change, negative = cytotoxic [14] -7.77% [at 15.8 µM] | cytotoxicity [15] -3.51% [at 15.8 µM]
active: Potency [19] 3790 nM | Potency [4] 1640 nM

C=C(C)[C@@H]1CCC2=CC(=O)C[C@@H](C)[C@]2(C)C1
inactive: Potency [1] | outcome [2] | outcome [17] | Potency [5] | Potency [6] | outcome [7] | Potency [8] | outcome [9] | outcome [10] | Potency [18] | Potency [11] | activity change, positive = activation [12] -3.73% | outcome [13] | Potency [14] | Potency [15]
